# Test results published in PubChem BioAssay (NCI).
# This is part of a sample that, as a whole, favours compounds with a hit. Of some 79,000 tested, about 15% had one in any assay. Unmarked numbers belong to inactive results. The source made the active and inactive calls. No stated cut-off is given here; in the data, active means growth inhibition above about 70%; inactive means the rest.
# Key:
# [1] = NCI Yeast Anticancer Drug Screen. Data for the wt1 strain (AID 149);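 further: 0% = growth of vehicle-treated wt1 cultures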; conditions: S. cerevisiae wt1 strain (SPY 50644) growth inhibition, active compounds read high
# Summary of the method: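 wt1 strain grown with compound or vehicle; inhibition taken from the growth difference.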
# [2] = NCI Yeast Anticancer Drug Screen. Data for the rad50EPP+ strain (AID 151);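 further: 0% = growth of vehicle-treated control cultures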; conditions: S. cerevisiae rad50 mutant strain, active compounds read high
# Summary of the method: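 Compounds were applied to the rad50EPP+ yeast strain, which bears a defined DNA repair alteration, and growth inhibition was determined relative to vehicle-treated cultures.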
# [3] = NCI Yeast Anticancer Drug Screen. Data for the rad50 strain (AID 155);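 further: 0% = growth of vehicle-only cultures of the same strain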; conditions: S. cerevisiae rad50 strain growth inhibition, active compounds read high
# Summary of the method: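 DNA repair mutant yeast, compound exposure, growth read-out; inhibition is taken relative to vehicle.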
# [4] = NCI Yeast Anticancer Drug Screen. Data for the mec2-1 strain (AID 157); conditions: S. cerevisiae mec2-1 strain, active compounds read high
# Summary of the method: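 Strain: mec2-1 (DNA repair/cell cycle alteration). Compound exposure, then growth measured; inhibition expressed relative to vehicle.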
# [5] = NCI Yeast Anticancer Drug Screen. Data for the rad14 strain (AID 159);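 further: 0% = growth of vehicle-treated control cultures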; conditions: S. cerevisiae rad14 strain growth inhibition, active compounds read high
# Summary of the method: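 DNA repair-defective yeast, compound-exposed; % growth inhibition derived by comparison with vehicle-treated controls.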
# [6] = NCI Yeast Anticancer Drug Screen. Data for the sgs1 mgt1 strain (AID 161);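 further: 0% = growth of cultures given vehicle only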; conditions: S. cerevisiae sgs1 mgt1 strain, active compounds read high
# Summary of the method: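 Test agents were incubated with a DNA-repair-mutant yeast strain. Growth was then read and compared against vehicle-treated controls.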
# [7] = NCI Yeast Anticancer Drug Screen. Data for the CLN2oe strain (AID 163);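 further: 0% = growth of vehicle-only control cultures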; conditions: S. cerevisiae CLN2oe strain, active compounds read high
# Summary of the method: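 Growth of a genetically modified yeast strain is measured after compound exposure and compared with cultures given vehicle alone.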
# [8] = NCI Yeast Anticancer Drug Screen. Data for the cln2 rad14 strain (AID 165);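 further: 0% = growth equal to vehicle treated cultures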; conditions: S. cerevisiae cln2 rad14 strain, active compounds read high
# Summary of the method: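 Compounds are applied to the cln2 rad14 yeast strain, and growth is then compared with that of vehicle-treated cultures to give inhibition.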
# [9] = NCI Yeast Anticancer Drug Screen. Data for the bub3 strain (AID 167); conditions: S. cerevisiae bub3 mutant strain, active compounds read high
# Summary of the method: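 In this screen, a yeast mutant lacking normal mitotic checkpoint function is challenged with compound. Relative growth versus vehicle gives the inhibition value.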
# [10] = NCI Yeast Anticancer Drug Screen. Data for the mlh1 strain (AID 171);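 further: 0% = growth of vehicle-treated control cultures of the same strain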; conditions: S. cerevisiae mlh1 strain growth inhibition, active compounds read high
# Summary of the method: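 Growth of the mutant yeast strain after compound exposure, expressed as inhibition relative to vehicle-only controls.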
# [11] = NCI Yeast Anticancer Drug Screen. Data for the sgs1 strain (AID 173);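 further: 0% = growth of vehicle-only control cultures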; conditions: S. cerevisiae sgs1 mutant, active compounds read high
# Summary of the method: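 Growth of a yeast strain bearing a defined genetic alteration is measured after compound treatment. Inhibition is expressed relative to vehicle-only controls.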
# [12] = NCI Yeast Anticancer Drug Screen. Data for the mlh1 rad18 strain (AID 175); conditions: S. cerevisiae mlh1 rad18 strain growth inhibition, active compounds read high
# Summary of the method: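 Read-out is yeast growth inhibition, calculated against vehicle-only controls. The compound was applied to a strain engineered with DNA damage repair alterations.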
# [13] = NCI Yeast Anticancer Drug Screen. Data for the rad18 strain (AID 177); conditions: S. cerevisiae rad18 mutant growth inhibition, active compounds read high
# Summary of the method: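 Growth of the mutant yeast strain after compound exposure, normalised to vehicle-only cultures.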
# [14] = NCI Yeast Anticancer Drug Screen. Data for the wt2 strain (AID 169);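 further: 0% = growth of vehicle-treated yeast cultures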; conditions: S. cerevisiae wt2 strain growth inhibition, active compounds read high
# Summary of the method: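 This strain belongs to a panel of yeast strains with defined genetic alterations in DNA damage repair or cell cycle control. Compounds are applied, and growth inhibition is measured against vehicle-treated cultures.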
# [15] = at 5.0 µM (retest, dose inferred, filed as 0.5)
# [16] = at 50.0 µM (retest, dose inferred, filed as 5.0)
smiles,measurement,setting,value
O=Cn1c2ccccc2c2ccccc21,growth inhibition,[1]; at 1.2 µM,-16%
same,growth inhibition,[1]; at 3.7 µM,-14%
same,growth inhibition,[1]; at 11.0 µM,-8%
same,growth inhibition,[1]; at 33.0 µM,-7%
same,growth inhibition,[1]; at 100.0 µM,23%
same,growth inhibition,[2]; at 1.2 µM,-54%
same,growth inhibition,[2]; at 3.7 µM,-27%
same,growth inhibition,[2]; at 11.0 µM,0%
same,growth inhibition,[2]; at 33.0 µM,10%
same,growth inhibition,[2]; at 100.0 µM,91% (active)
same,growth inhibition,[3]; at 1.2 µM,-42%
same,growth inhibition,[3]; at 3.7 µM,-4%
same,growth inhibition,[3]; [15],63%
same,growth inhibition,[3]; at 11.0 µM,9%
same,growth inhibition,[3]; at 33.0 µM,-1%
same,growth inhibition,[3]; [16],90% (active)
same,growth inhibition,[3]; at 50.0 µM,64.2%
same,growth inhibition,[3]; at 100.0 µM,82% (active)
same,growth inhibition,[4]; at 1.2 µM,-51%
same,growth inhibition,[4]; at 3.7 µM,-30%
same,growth inhibition,[4]; [15],57%
same,growth inhibition,[4]; at 11.0 µM,-33%
same,growth inhibition,[4]; at 33.0 µM,-23%
same,growth inhibition,[4]; [16],90% (active)
same,growth inhibition,[4]; at 50.0 µM,44.4%
same,growth inhibition,[4]; at 100.0 µM,31%
same,growth inhibition,[5]; at 1.2 µM,-32%
same,growth inhibition,[5]; at 3.7 µM,-20%
same,growth inhibition,[5]; at 11.0 µM,-19%
same,growth inhibition,[5]; at 33.0 µM,-20%
same,growth inhibition,[5]; at 100.0 µM,25%
same,growth inhibition,[6]; [15],-16%
same,growth inhibition,[6]; [16],46%
same,growth inhibition,[6]; at 50.0 µM,33.5%
same,growth inhibition,[7]; at 1.2 µM,-12%
same,growth inhibition,[7]; at 3.7 µM,-15%
same,growth inhibition,[7]; at 11.0 µM,1%
same,growth inhibition,[7]; at 33.0 µM,-21%
same,growth inhibition,[7]; at 100.0 µM,39%
same,growth inhibition,[8]; [15],59%
same,growth inhibition,[8]; [16],74% (active)
same,growth inhibition,[8]; at 50.0 µM,20.6%
same,growth inhibition,[9]; at 1.2 µM,-26%
same,growth inhibition,[9]; at 3.7 µM,-8%
same,growth inhibition,[9]; [15],42%
same,growth inhibition,[9]; at 11.0 µM,13%
same,growth inhibition,[9]; at 33.0 µM,-21%
same,growth inhibition,[9]; [16],66%
same,growth inhibition,[9]; at 50.0 µM,60.9%
same,growth inhibition,[9]; at 100.0 µM,60%
same,growth inhibition,[10]; at 1.2 µM,-18%
same,growth inhibition,[10]; at 3.7 µM,-17%
same,growth inhibition,[10]; at 11.0 µM,4%
same,growth inhibition,[10]; at 33.0 µM,-2%
same,growth inhibition,[10]; at 100.0 µM,65%
same,growth inhibition,[11]; at 1.2 µM,-32%
same,growth inhibition,[11]; at 3.7 µM,-37%
same,growth inhibition,[11]; at 11.0 µM,-8%
same,growth inhibition,[11]; at 33.0 µM,-15%
same,growth inhibition,[11]; at 100.0 µM,57%
same,growth inhibition,[12]; [15],54%
same,growth inhibition,[12]; [16],97% (active)
same,growth inhibition,[12]; at 50.0 µM,70.8% (active)
same,growth inhibition,[13]; at 1.2 µM,-41%
same,growth inhibition,[13]; at 3.7 µM,-32%
same,growth inhibition,[13]; at 11.0 µM,-26%
same,growth inhibition,[13]; at 33.0 µM,-21%
same,growth inhibition,[13]; at 100.0 µM,65%
O=S(=O)(CCC[C@H]1[C@@H](CCOCc2ccccc2)C2CCCN1O2)c1ccccc1 (stereo partly specified),growth inhibition,[1]; at 1.2 µM,2%
same,growth inhibition,[1]; at 3.7 µM,2%
same,growth inhibition,[1]; at 11.0 µM,1%
same,growth inhibition,[1]; at 33.0 µM,1%
same,growth inhibition,[1]; at 100.0 µM,19%
same,growth inhibition,[2]; at 1.2 µM,0%
same,growth inhibition,[2]; at 3.7 µM,-1%
same,growth inhibition,[2]; at 11.0 µM,2%
same,growth inhibition,[2]; at 33.0 µM,2%
same,growth inhibition,[2]; at 100.0 µM,4%
same,growth inhibition,[3]; at 1.2 µM,-3%
same,growth inhibition,[3]; at 3.7 µM,-13%
same,growth inhibition,[3]; [15],-9%
same,growth inhibition,[3]; at 11.0 µM,-13%
same,growth inhibition,[3]; at 33.0 µM,10%
same,growth inhibition,[3]; [16],-11%
same,growth inhibition,[3]; at 50.0 µM,-4.6%
same,growth inhibition,[3]; at 100.0 µM,22%
same,growth inhibition,[4]; at 1.2 µM,4%
same,growth inhibition,[4]; at 3.7 µM,4%
same,growth inhibition,[4]; [15],-9%
same,growth inhibition,[4]; at 11.0 µM,5%
same,growth inhibition,[4]; at 33.0 µM,13%
same,growth inhibition,[4]; [16],-22%
same,growth inhibition,[4]; at 50.0 µM,-19.2%
same,growth inhibition,[4]; at 100.0 µM,27%
same,growth inhibition,[5]; at 1.2 µM,1%
same,growth inhibition,[5]; at 3.7 µM,-3%
same,growth inhibition,[5]; at 11.0 µM,3%
same,growth inhibition,[5]; at 33.0 µM,10%
same,growth inhibition,[5]; at 100.0 µM,25%
same,growth inhibition,[6]; [15],9%
same,growth inhibition,[6]; [16],20%
same,growth inhibition,[6]; at 50.0 µM,-23.6%
same,growth inhibition,[7]; at 1.2 µM,1%
same,growth inhibition,[7]; at 3.7 µM,6%
same,growth inhibition,[7]; at 11.0 µM,5%
same,growth inhibition,[7]; at 33.0 µM,16%
same,growth inhibition,[7]; at 100.0 µM,37%
same,growth inhibition,[8]; [15],-7%
same,growth inhibition,[8]; [16],46%
same,growth inhibition,[8]; at 50.0 µM,42.5%
same,growth inhibition,[9]; at 1.2 µM,1%
same,growth inhibition,[9]; at 3.7 µM,2%
same,growth inhibition,[9]; [15],22%
same,growth inhibition,[9]; at 11.0 µM,2%
same,growth inhibition,[9]; at 33.0 µM,6%
same,growth inhibition,[9]; [16],10%
same,growth inhibition,[9]; at 50.0 µM,-12.1%
same,growth inhibition,[9]; at 100.0 µM,12%
same,growth inhibition,[14]; at 1.2 µM,-1%
same,growth inhibition,[14]; at 3.7 µM,-1%
same,growth inhibition,[14]; at 11.0 µM,-3%
same,growth inhibition,[14]; at 33.0 µM,2%
same,growth inhibition,[14]; at 100.0 µM,26%
same,growth inhibition,[10]; at 1.2 µM,3%
same,growth inhibition,[10]; at 3.7 µM,3%
same,growth inhibition,[10]; at 11.0 µM,1%
same,growth inhibition,[10]; at 33.0 µM,7%
same,growth inhibition,[10]; at 100.0 µM,26%
same,growth inhibition,[11]; at 1.2 µM,2%
same,growth inhibition,[11]; at 3.7 µM,3%
same,growth inhibition,[11]; at 11.0 µM,2%
same,growth inhibition,[11]; at 33.0 µM,19%
same,growth inhibition,[11]; at 100.0 µM,41%
same,growth inhibition,[12]; [15],-14%
same,growth inhibition,[12]; [16],-2%
same,growth inhibition,[12]; at 50.0 µM,0.4%
